Pf growth 48h – P. falciparum growth inhibition at 48 hours (one generation); P. falciparum luciferase growth in erythrocytes, 48 h; Potency, µM (highest dose often 28.7 µM), usual class: inhibitors; hit rate 5.9% among 310,000
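Read-out is firefly luciferase luminescence from an integrated reporter in P. falciparum, so falling signal marks reduced parasite growth. Infected erythrocytes were at 2% hematocrit and 0.1% parasitemia (final) in Albumax-supplemented RPMI 1640.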
Pf growth 96h – P. falciparum growth inhibition at 96 hours | Potency, µM (series often up to 28.7 µM), hits mostly inhibitors | hit rate 6.9% among 320,000 | P. falciparum luciferase reporter growth, 96 h
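Infected RBCs, 2% Hct / 0.05% parasitemia final; luciferase-reporter P. falciparum; cpd 96 h, 37 C, 5% CO2; luciferase detection reagent; luminescence.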
HCMV inh – inhibitors of human cytomegalovirus; HFF cells, HCMV-luciferase reporter, 72 h; active compounds read low; activity change, negative = inhibition, % at 57.5 µM; hit rate 4.5% among 410,000; in the data active means activity change below about -60%; inconclusive means no clear call, values can overlap the other calls; inactive means above about -39%
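Inhibition of viral replication was scored as loss of reporter luminescence in HFFs infected with HCMV-luciferase (MOI 1 PFU/cell) for 72 h; compounds tested at 2 doses, normalized to buffer and Salinomycin controls.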
HCV inh – inhibitors of hepatitis C virus infection | Huh7.5.1 HCVcc-Cre infection, luciferase reporter, 44 h | hit rate 3.4% among 340,000 | AID 651820 | Potency, µM (top dose mostly 41.8 µM), hits mostly inhibitors
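Infectious HCV cell culture screen: compound-treated cells (1,000/well, pre-plated 4 h) are infected with HCVcc-Cre at roughly 0.5 moi and grown 44 h. Infection is quantified by luciferase signal after 15 min substrate incubation at room temperature.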
Numbers stand for hits; - = inactive; ? = inconclusive; . = no result given; ! = not confirmed by another sample. In the library only some 13% were active in any assay of this set; here they are far more common. Unless noted, the call rests on the fitted dose curve; in most records, active means well fitted inhibition curve with a large enough effect; inconclusive means small, poorly fitted or top-dose-only effect, or another doubt; inactive means no such curve, though single readings can be large or run the other way.

SMILES | Pf growth 48h | Pf growth 96h | HCMV inh | HCV inh
Cc1ccc2cc(CCNC(=O)C(C)C)c(=O)[nH]c2c1 | - | - | - | -
O=C1N(Cc2ccccc2Cl)c2ccccc2C1(O)c1c[nH]c2ccccc12 (stereo unspecified) | . | . | -94 | .
COc1ccc(C(CNC(=O)c2cccc(NC(=O)c3cccs3)c2)N2CCCC2)cc1 (stereo unspecified) | 12µM | 5.9µM | - | ?
Cc1nn2c(NCCCn3ccnc3)cc(C(C)C)nc2c1-c1ccccc1 | 2.08µM | 8.28µM | ? | -
CC1CCCC(C)N1C(=C(Cl)Cl)C(=C1SCCS1)[N+](=O)[O-] (stereo unspecified) | - | ? | -69.0 | ?
Cc1cc(C)c2oc(C(=O)Nc3c(C(=O)c4ccccc4)oc4ccccc34)cc(=O)c2c1 | . | . | - | .
CCCCN1C(N)=NC[C@@H]1Cc1ccc(O)cc1 | 10.4µM | 4.15µM | - | -
COc1cc2c(cc1OC)C(c1cc3ccccc3oc1=O)=NC(C)(C)C2 | 8.3µM | - | -98 | ?
COc1cccc(C(=O)CC(=O)C(=O)Nc2ccc(C)cc2Cl)c1 | - | - | - | -
COc1ccc(S(=O)(=O)N2CCN(CCOc3ccc(Br)cc3)CC2)cc1OC | 8.3µM | ? | - | ?
CC(C)c1ccc(/C=C/C(=O)NCCCc2ccccc2)cc1 | - | - | - | -
COc1ccccc1-c1nc(SCC(=O)N(C)c2ccccc2)c2c(=O)n(C)c(=O)n(C)c2n1 | - | ? | - | 6.3µM
CCCCn1c(=O)n(CC(=O)Nc2ccc(C)c(Cl)c2)c(=O)c2c1ncn2Cc1ccco1 | 12µM | 4.7µM | - | ?
COc1cc(CNc2ccccc2)c([N+](=O)[O-])cc1OC | 13µM | - | - | -
Cc1nn(Cc2ccc(Cl)cc2)c(C)c1NC(=O)C(c1ccccc1)c1ccccc1 | ? | - | -64.0 | ?
COC(=O)C(CCSC)NC(=O)C(NC(=O)C1CCC(C)CC1)C(C)C (stereo unspecified) | - | 2.33µM | - | -
Nc1c(C(=O)Nc2ccccc2Cl)c2ccccn2c1C(=O)c1ccc(Cl)cc1 | . | . | - | .
COc1ccc2oc(C(=O)NCCc3ccccc3)c(C)c2c1 | - | - | - | -
CCCNc1nc2ccccc2c(=O)[nH]1 | - | ? | - | -
CC(=O)c1ccc(N2CCN(C(=S)NCc3ccco3)CC2)cc1 | - | 13µM | - | -
COc1cc(CN2CCN(Cc3ccc([N+](=O)[O-])cc3)CC2)c([N+](=O)[O-])cc1OC | ? | - | -76 | -
CCOC(=O)N1CCC(NCCNC(=O)c2ccccc2)CC1 | - | - | -70! | -
CCCCN1C(N)=NC[C@H]1Cc1ccc(O)cc1 | 9.28µM | 4.65µM | - | -
CCC(Cc1ccccc1)NC(=O)c1cc(S(=O)(=O)N2CCCCC2)c[nH]1 (stereo unspecified) | - | 2.94µM | - | -
CCOC(=O)c1ccc(NC(=O)CCc2c(C)nc3c(c(C)nn3C)c2C)cc1 | . | . | - | .
SMILES | Pf growth 48h | Pf growth 96h | HCMV inh | HCV inh
CCc1ccc(C(=O)c2c(N)c(-c3nc(-c4ccc5c(c4)OCO5)cs3)c3ccccn23)cc1 | . | . | - | .
COc1ccc(Cl)cc1NC(=O)COC(=O)CC(C)(C)CC1=NS(=O)(=O)c2ccccc2N1 | . | . | - | .
COc1cc(C(=O)N2CCN(Cc3ccc4c(c3)OCO4)CC2)cc(OC)c1OC | ? | ? | - | -
Cc1cccc(C)c1NC(=O)C1C(c2ccc3c(c2)OCO3)=Nc2ccccc2N1C(=O)c1cccc2ccccc12 (stereo unspecified) | . | . | - | .
Oc1c(C(c2cccc(Cl)c2)N2CCOCC2)sc2nc(-c3ccco3)nn12 (stereo unspecified) | . | . | - | .
COc1ccc(-c2nc(SCC(=O)NC3CCCC3)c(-c3ccccc3)[nH]2)cc1OC | . | . | - | .
CCOc1ccc(NC(=O)C2CCN(C(=O)N3CC(C)Oc4ccc(Cl)cc43)CC2)cc1 (stereo unspecified) | . | . | - | .
O=c1c2cnn(-c3ccc(F)cc3)c2ncn1Cc1cccc(Cl)c1 | . | . | - | .
O=c1[nH]c(CN(CCc2ccccc2)S(=O)(=O)c2ccc(Cl)cc2)nc2ccccc12 | - | - | - | -
CC(=NNC(=S)N1CC2CCC(CC2)C1)c1cccc(C)n1 | . | . | -83.1 | ?
CCCCCCNc1nc(OC)nc(N2CC3CC(C2)c2cccc(=O)n2C3)n1 (stereo unspecified) | 8.28µM | - | - | -
CCOC(=O)c1c(C)[nH]c(CCC(=O)NCCCN2CCN(c3ccccc3F)CC2)c1C | . | . | - | .
CCN1CCN(c2c(S(=O)(=O)c3ccc(C)c(C)c3)cnc3cc(OC)c(OC)cc23)CC1 | . | . | - | .
CSC1=NCCN1C(=O)c1cccs1 | . | 13µM | - | -
CC(=O)Nc1ccc(OC(=O)N(C)c2ccc(C)cc2)cc1 | ? | 9.3µM | - | -
Cc1ccc(-c2ccc(=O)n(CC(=O)Nc3ccc(C(C)C)cc3)n2)cc1 | . | . | - | .
OC1(c2ccc(F)cc2)CCNC1 (stereo unspecified) | - | - | -66 | -
Cc1cc(C)c(NC(=S)N2CCC(N(C)CC3CCCO3)CC2)c(C)c1 (stereo unspecified) | - | . | -72.4 | -
Cc1ccc2cc(CNC(C)C)c(=O)[nH]c2c1 | . | 5.22µM | - | -
COC(=O)C1=C(c2ccc(-c3ccccc3)c(F)c2)C[C@@H]2CC[C@H]1N2C(=O)NC1CCCCC1 | ? | ? | - | ?
CCCCP(=O)(CCCC)Cc1ccccc1O | 15µM | ? | - | -
O=C(N[C@H](Cc1ccccc1)C(=O)NC1CCCCC1)[C@H]1O[C@@H](n2ccc(=O)[nH]c2=O)[C@H](O)[C@@H]1O | . | . | - | .
CCCNC(=O)c1ccc2c(=O)c(O)c(-c3ccc(Cl)c([N+](=O)[O-])c3)[nH]c2c1 | ? | ? | - | 5µM
COc1ccc(C(=O)C2CCCN(Cc3cnc(C)s3)C2)c(OC)c1 (stereo unspecified) | - | ? | ? | ?
Cn1c(SCC(=O)N2c3ccccc3CCc3ccccc32)nnc1-c1ccc(O)cc1 | 12µM | - | - | -
SMILES | Pf growth 48h | Pf growth 96h | HCMV inh | HCV inh
COc1ccccc1CN(Cc1nc2ccccc2c(=O)[nH]1)C(=O)Nc1cccc(C)c1 | . | 9.3µM | - | -
CCc1ccccc1N1CCN(S(=O)(=O)c2cc(OC)ccc2OC)CC1 | - | 10.4µM | - | ?
Cc1cccc(/C=N/NC(=O)c2ccc3c(c2)OCCO3)c1O | - | ? | -98 | .
Cc1ccc(-c2cn3c4c(=O)n(C)c(=O)n(C)c4nc3n2-c2cccc(Cl)c2)cc1 | . | . | - | .
COc1ccc(S(=O)(=O)NC(=O)C2(C)CCN2C(=O)c2c(C)noc2C)cc1 (stereo unspecified) | . | . | - | .
COc1ccc2cc3cc(C(=O)N4CCCC(C)C4)oc3nc2c1 (stereo unspecified) | - | 12µM | - | -
S=C(NCc1ccco1)N1CCN(c2ccc(Cl)cc2)CC1 | - | ? | ? | -

Assay outcomes as filed in PubChem.
